# Source: the antibiotic and cytotoxicity screens of Wong et al. (2023)
# Among all 39,000 compounds or so, about 3,300 (8.5%) were called active. The sample holds actives, similar compounds and a random draw of the others, so the mix is not that of the screen.
# Tested on: HepG2
# Assay: cytotoxicity call (relative viability < 0.9)
# Conditions: 10 µM
row,SMILES,cytotoxicity call
1,Cc1ccc[nH]c1=O,inactive
2,C[C@H]1CN([C@@H](C)CO)C(=O)c2cccc(NC(=O)CCCCCC(=O)Nc3ccccc3N)c2O[C@H]1CN(C)Cc1ccc(-c2ccccc2)cc1,inactive
3,O=C(C[C@@H]1C=C[C@H](NS(=O)(=O)c2ccccc2)[C@H](CO)O1)NCc1ccncn1,inactive
4,CN(C)CC(=O)N1[C@H](CO)[C@@H](c2ccc(C3=CCCC3)cc2)C12CN(S(=O)(=O)Cc1ccccc1)C2,inactive
5,C[C@H](CO)N1C[C@H](C)[C@@H](CN(C)C(=O)CCC(F)(F)F)OCc2ccccc2-c2c(n(C)c3ccccc23)C1=O,inactive
6,Cc1ccc(S(=O)(=O)N(C)C[C@@H]2Oc3ccc(NS(=O)(=O)c4cn(C)cn4)cc3C(=O)N([C@@H](C)CO)C[C@H]2C)cc1,inactive
7,C[C@H](CO)N1C[C@H](C)[C@H](CN(C)Cc2ccc3c(c2)OCO3)OCCCC[C@H](C)Oc2ccc(NS(=O)(=O)c3ccc(Cl)cc3)cc2C1=O,inactive
8,C[C@@H]1CN([C@@H](C)CO)C(=O)c2cc(NS(=O)(=O)c3ccc(Cl)cc3)ccc2O[C@@H](C)CCCCO[C@@H]1CN(C)C(=O)NC1CCCCC1,inactive
9,CC(C)NC(=O)Nc1ccc2c(c1)C(=O)N([C@H](C)CO)C[C@H](C)[C@@H](CN(C)C(=O)Nc1cccc3ccccc13)OCCCC[C@H](C)O2,inactive
10,C[C@@H]1CN([C@H](C)CO)C(=O)Cc2cc(NS(=O)(=O)c3cccs3)ccc2O[C@@H]1CN(C)S(=O)(=O)c1cccs1,inactive
11,C[C@@H]1CCCCO[C@H](CN(C)Cc2ccncc2)[C@H](C)CN([C@@H](C)CO)C(=O)c2cc(NC(=O)Nc3cccc4ccccc34)ccc2O1,active
12,COc1ccc(CN(C)C[C@H]2Oc3ccc(NC(=O)CCCCCC(=O)Nc4ccccc4N)cc3CC(=O)N([C@@H](C)CO)C[C@@H]2C)cc1,inactive
13,C[C@H]1CN([C@@H](C)CO)S(=O)(=O)c2ccc(C#CC3CC3)cc2O[C@@H]1CN(C)C(=O)c1cccc(F)c1,inactive
14,CCC(C)(C)C(=O)C(=O)N1CCCC[C@H]1C(=O)O[C@@H](CCc1ccc(OC)c(OC)c1)c1cccc(OCC(=O)NCCc2ccc(O)cc2)c1,inactive
15,C[C@H](CO)N1C[C@H](C)[C@H](CN(C)C(=O)Nc2cccc3ccccc23)Oc2ccc(NC(=O)Cc3cn(C)c4ccccc34)cc2C1=O,inactive
16,C[C@H]1CN([C@@H](C)CO)C(=O)Cc2cc(NS(=O)(=O)c3ccc(F)cc3)ccc2O[C@@H]1CN(C)Cc1ccncc1,inactive

row,SMILES,cytotoxicity call
1,C[C@@H]1CCCCO[C@H](CN(C)S(=O)(=O)c2cccs2)[C@@H](C)CN([C@@H](C)CO)C(=O)c2cc(NC(=O)NC3CCCCC3)ccc2O1,inactive
2,C[C@H]1CCCCO[C@@H](CN(C)C(=O)Nc2ccccc2)[C@@H](C)CN([C@@H](C)CO)C(=O)c2cc(NC(=O)Cc3ccccc3)ccc2O1,inactive
3,C[C@@H]1CN([C@H](C)CO)C(=O)c2cc(NC(=O)C3CC3)ccc2O[C@@H]1CN(C)S(=O)(=O)c1cn(C)cn1,inactive
4,C[C@H](CO)N1C[C@H](C)[C@@H](CN(C)C(=O)NC2CCCCC2)Oc2ccc(NC(=O)Nc3ccc(C(F)(F)F)cc3)cc2C1=O,inactive
5,COc1ccc(NC(=O)Nc2ccc3c(c2)C(=O)N([C@H](C)CO)C[C@@H](C)[C@H](CN(C)C(=O)C2CCCCC2)OCCCC[C@@H](C)O3)cc1,active
6,COCCOC(=O)N1C(=O)[C@@]2(c3ccccc31)[C@H](C(=O)Nc1nc3ccccc3s1)[C@H]1C(=O)O[C@H](c3ccccc3)[C@H](c3ccccc3)N1[C@@H]2c1ccc(OCCO)cc1,inactive
7,C[C@H]1CN([C@@H](C)CO)C(=O)Cc2cc(NC(=O)C3CCCCC3)ccc2O[C@H]1CN(C)Cc1ccc(C(F)(F)F)cc1,inactive
8,OCc1ccccc1O[C@@H]1O[C@H](CO)[C@@H](O)[C@H](O)[C@H]1O,inactive
9,NCC[C@H]1CC[C@H](NC(=O)Nc2ccc(F)cc2)[C@H](CO)O1,inactive
10,COc1ccc(NC(=O)Nc2ccc3c(c2)C(=O)N([C@H](C)CO)C[C@H](C)[C@H](CN(C)C(=O)Nc2ccccc2)OCCCC[C@@H](C)O3)cc1,inactive
11,COCCOC(=O)N1C(=O)[C@@]2(c3cc(C#CC4(O)CCCCCC4)ccc31)[C@H](c1ccc(OCCO)cc1)N1[C@H](c3ccccc3)[C@H](c3ccccc3)OC(=O)[C@H]1[C@@H]2C(N)=O,inactive
12,CCc1nc2ccc(C(=O)N3CCN(S(=O)(=O)CC)CC3)cn2c1N(CC)C(=O)CCC1CCCC1,inactive
13,O=S(=O)([O-])NC1CCCCC1.[Na+],inactive
14,CC(C)NC(=O)Nc1ccc2c(c1)C(=O)N([C@H](C)CO)C[C@H](C)[C@@H](CN(C)Cc1ccccc1)OCCCC[C@H](C)O2,inactive
15,COc1c(-c2coc3cc4c(cc3c2=O)CC(O)C(C)(C)O4)ccc2c1C=CC(C)(C)O2 (configuration not stated),active
16,Cc1noc(C)c1S(=O)(=O)NC(C)C,inactive
